Assay results as given in PubChem BioAssay AID1159580 (chemical genetic matrix, 2015).
Values joined by “and” are separate entries in the source; they are usually repeats but may differ in a detail not shown here. Equal values may be shown once. Out of some 5,500 compounds screened, about 2,000 (36%) were called active. Inconclusive results (about 18%) are left out. Cut-off read from the data, not from the text of the source: active = normalized growth mostly below about 0.91 (no sharp cut-off); inconclusive = no clear call, values can overlap the other calls; inactive = mostly above about 0.92. Some of the results follow.

Assay: chemical genetic growth profiling, strain panel (AID 1159580);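 note: tested at 20 µM; growth read once vehicle control cultures reached saturation at 30 °C; 1 = growth at the plate median or of vehicle wells; lower values mean less growth of the strain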
Settings: S. cerevisiae deletion strains, growth OD

Measured: normalized growth

C=CCc1cc(OC)c2c(c1OC)OCO2
active: locus YBR023C, strain chs3, hits give low values 0.902 | locus YBR171W, strain sec66, hits give low values 0.874 | locus YDL040C, strain nat1, hits give low values 0.924 | locus YDR101C, strain arx1, hits give low values 0.908 | locus YDR159W, strain sac3, hits give low values 0.797 | locus YDR195W, strain ref2 1.22 [resistant] | locus YDR392W, strain spt3, hits give low values 0.378 | locus YER111C, strain swi4, hits give low values 0.898 | locus YER155C, strain BEM2 (second series), hits give low values 0.462 | locus YGL167C, strain pmr1, hits give low values 0.908 | locus YGL227W, strain vid30, hits give low values 0.882 | locus YGL240W, strain doc1, hits give low values 0.839 | locus YHR013C, strain ard1, hits give low values 1.32 [resistant] | locus YHR142W, strain chs7, hits give low values 0.723 | locus YJL095W, strain BCK1 (second series), hits give low values 0.879
inactive: locus YAL013W, strain DEP1, hits give low values 0.971 | locus YAL021C, strain ccr4, hits give low values 1 | locus YAL026C, strain drs2, hits give low values 0.955 | locus YAL030W, strain snc1, hits give low values 0.95 | locus YBL061C, strain skt5, hits give low values 0.926 | locus YBR009C, strain hhf1, hits give low values 0.938 | locus YBR021W, strain FUR4, hits give low values 0.934 | locus YBR229C, strain ROT2, hits give low values 0.996 | locus YBR231C, strain swc5, hits give low values 0.982 | locus YBR279W, strain paf1, hits give low values 0.966 | locus YCL011C, strain gbp2, hits give low values 0.937 | locus YCL016C, strain dcc1, hits give low values 0.937 | locus YCL029C, strain bik1, hits give low values 0.945 | locus YCL061C, strain MRC1, hits give low values 0.944 | locus YCL069W, strain vba3, hits give low values 0.969 | locus YCR088W, strain abp1, hits give low values 0.954 | locus YDL005C, strain med2, hits give low values 0.992 | locus YDL035C, strain GPR1, hits give low values 0.968 | locus YDL074C, strain BRE1, hits give low values 0.91 | locus YDL101C, strain DUN1, hits give low values 0.995 | locus YDL134C, strain PPH21, hits give low values 0.982 | locus YDL185W, strain tfp1, hits give low values 0.968 | locus YDL192W, strain arf1, hits give low values 0.956 | locus YDR001C, strain nth1, hits give low values 0.93 | locus YDR069C, strain doa4, hits give low values 1.06 | locus YDR137W, strain rgp1, hits give low values 0.955 | locus YDR150W, strain NUM1, hits give low values 0.979 | locus YDR162C, strain NBP2, hits give low values 0.951 | locus YDR297W, strain sur2, hits give low values 0.94 | locus YDR318W, strain mcm21, hits give low values 0.947 | locus YDR334W, strain swr1, hits give low values 1.02 | locus YDR335W, strain msn5, hits give low values 0.982 | locus YDR388W, hits give low values 0.947 | locus YDR502C, strain sam2, hits give low values 0.929 | locus YEL003W, strain gim4, hits give low values 0.955 | locus YEL037C, strain rad23, hits give low values 0.987 | locus YEL061C, strain CIN8 (second series), hits give low values 0.946 | locus YEL061C, strain CIN8, hits give low values 0.966 | locus YER015W, strain faa2, hits give low values 0.955 | locus YER016W, strain bim1, hits give low values 0.938 | locus YER110C, hits give low values 0.929 | locus YER155C, strain BEM2, hits give low values 0.96 | locus YER167W, strain BCK2, hits give low values 0.938 | locus YFR010W, strain ubp6, hits give low values 1.06 | locus YGL078C, strain dbp3, hits give low values 0.959 | locus YGL086W, strain mad1, hits give low values 0.962 | locus YGL173C, strain kem1, hits give low values 0.909 | locus YGL248W, strain PDE1, hits give low values 0.983 | locus YGL253W, strain hxk2, hits give low values 0.945 | locus YGR078C, strain PAC10, hits give low values 0.903 | locus YGR135W, strain pre9, hits give low values 0.948 | locus YGR229C, strain SMI1, hits give low values 0.932 | locus YGR252W, strain gcn5, hits give low values 0.969 | locus YHR027C, strain rpn1, hits give low values 0.947 | locus YHR030C, strain SLT2, hits give low values 0.963 and 0.999 | locus YHR079C, strain IRE1 (second series), hits give low values 0.932 | locus YHR079C, strain IRE1, hits give low values 0.995 | locus YHR094C, strain hxt1, hits give low values 0.935 | locus YHR129C, strain ARP1, hits give low values 0.955 | locus YHR200W, strain rpn10, hits give low values 0.969 | locus YIL066C, strain RNR3, hits give low values 0.979 | locus YIL073C, strain SPO22, hits give low values 1.07 | locus YIL125W, strain kgd1, hits give low values 0.934 | locus YIR030C, strain dcg1, hits give low values 0.933 | locus YJL092W, strain hpr5, hits give low values 0.922 | locus YJL095W, strain BCK1, hits give low values 0.868 and 0.994 | locus YJL115W, strain asf1, hits give low values 0.978 | locus YJL129C, strain trk1, hits give low values 0.942 | locus YJL134W, strain LCB3, hits give low values 0.973 | locus YJL154C, strain vps35, hits give low values 0.989 | locus YJL164C, strain tpk1, hits give low values 0.939 | locus YJL166W, strain qcr8, hits give low values 0.934 | locus YJL168C, strain set2, hits give low values 0.94 | locus YJL187C, strain SWE1 (second series), hits give low values 0.985 | locus YJL187C, strain SWE1, hits give low values 0.945 | locus YJR043C, strain POL32, hits give low values 1.05 | locus YJR066W, strain TOR1, hits give low values 0.95
